The nature of assay [1]: compound effects on lung adenocarcinoma cell viability – A549, calcein-AM fluorescence, 48 h, basal, profiling panel (AID 1162). The note with it: higher = more signal.
A short description of assay [2]: compound effects on differentiated 3T3-L1 adipocyte viability – cell-based, 3T3-L1 adipocytes, calcein-AM fluorescence, 48 h, basal, profiling panel (AID 1163). Conditions: 3T3-L1 adipocytes viability, higher = more signal.
Assay [3] is described as follows: compound effects on hepatocellular carcinoma cell viability – HepG2, calcein-AM fluorescence, 48 h, basal, profiling panel (AID 1164). The note with it: higher = more signal.
The nature of assay [4]: compound effects on multiple myeloma cell viability – MM1S, calcein-AM fluorescence, 48 h, basal, profiling panel (AID 1165). Conditions: higher = more signal.
A short description of assay [5]: calcein-AM signal in unstimulated myeloma cells – cell-based, calcein-AM fluorescence, 48 h, PK04 Diversity Set, profiling panel (AID 1166).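 Note: cells grown under basal conditions without added stimulus.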 The note with it: RPMI8226 myeloma viability, higher = more signal.
Assay [6] is described as follows: JC-1 mitochondrial signal, unstimulated HepG2 cells – cell-based, JC-1 fluorescence, 24 h, 100 nL compound, profiling panel (AID 1167). The note with it: HepG2 mitochondrial potential, higher = more signal.
A short description of assay [7]: JC-1 mitochondrial signal, unstimulated adipocytes – cell-based, JC-1 fluorescence, 3T3-L1 adipocytes, 24 h, 100 nL compound, profiling panel (AID 1168). Conditions: JC-1 mitochondrial fluorescence, higher = more signal, called active from +8 up or from −8 down.
Assay [8] can be described thus: JC-1 mitochondrial signal, unstimulated myeloma cells – cell-based, JC-1 fluorescence, RPMI8226, 24 h, 100 nL compound, profiling panel (AID 1169). Conditions: JC-1 mitochondrial potential fluorescence, higher = more signal.
Assay [9] in a line: JC-1 mitochondrial signal, unstimulated MM1S myeloma – cell-based, JC-1 fluorescence, 24 h, 100 nL compound, profiling panel (AID 1170). Conditions: MM1S mitochondrial potential, higher = more signal.
Assay [10] in a line: resazurin metabolic signal in A549 cells – cell-based, resazurin fluorescence, 24 h, PK04 Diversity Set, profiling panel (AID 1171). The note with it: A549 viability, higher = more signal, called active from +8 up or from −8 down. On the technique in general: Resazurin is reduced to fluorescent resorufin, in cell work by metabolically active cells.

The structures appear in SMILES notation. Active and inactive are the calls of the source.
Note: test concentration not given here.

For the compound `O=C1[C@H]2[C@H]3[C@H](O)[C@H](O)CC(=NOCc4ccccc4)[C@H]3CC[C@H]2C(=O)N1c1ccc(F)cc1F`, the z-score in assay [1] was 0.213; in [2], 0.118; in [3] it was -0.196; in [4], 0.772; in [5], 0.471; in assay [6], 0.577. The z-score in assay [7] is 0.918 (inactive); in assay [8] it was 0.305; in [9], -0.801; in [10] it was -0.0399 (inactive).

Regarding `COc1ccc(O[C@H]2C=C[C@@H](c3ccccc3)O[C@@H]2COC(=O)N2CCCCC2)cc1`, the z-score in assay [1] is -0.0152; in [2], -0.303; in [3], 0.0678; in assay [4], -0.979; in assay [5], -1.22; in assay [6], 1.23. Moreover, the z-score in [7] was -0.0796 (inactive); in assay [8] it was -0.358; in assay [9], 0.125; in assay [10], 1.57 (inactive).

With `CCOC(=O)[C@H](CC(C)C)NC(=O)CCC1CC(OC(=O)NCc2cccc3ccccc23)CC2(CCCC(COC(=O)NCCN3CCOCC3)O2)O1` (stereo not given in full), the z-score in assay [1] was 0.609; in assay [2] it was 0.0174; in [3], -0.667; in assay [4] it was 0.109; in [5], -0.275; in assay [6], -0.084. Also, the z-score in [7] was -1.16 (inactive); in assay [8] it was -0.268; in [9] it was -0.166; in assay [10], 1.29 (inactive).

With `CCCNC(=O)OC[C@H]1O[C@H](CCON=C[C@@H](OC)[C@H](C)C=CCC(=O)OC)C=C[C@@H]1Oc1ccc(OC)cc1`, the z-score was 0.0666 in assay [1]; 0.764 in assay [2]; 0.97 in [3]; -0.902 in [4]; 0.122 in [5]; -0.12 in [6]. Besides, the z-score was -0.277 (inactive) in [7], 0.0719 in assay [8], -0.118 in [9] and 1.2 (inactive) in assay [10].

`CC(=O)OC[C@H]1O[C@H](C#CCCCc2ccccc2)C=C[C@@H]1OC(C)=O`: the z-score in assay [1] is -0.442; in assay [2], -0.0563; in [3] it was -2.26; in assay [4] it was -3.51; in assay [5], -3.61; in assay [6] it was -1.12. Besides, the z-score in [7] was 0.288 (inactive); in assay [8], -0.861; in [9], -2.26; in assay [10], 0.899 (inactive).

`COC(=O)[C@H]1COC(c2ccc(OCCCO)cc2)=N1`: the z-score in assay [1] is -0.283; in [2], 0.568; in [3], -0.344; in assay [4], 0.0072; in assay [5] it was -0.231; in assay [6] it was -0.371. Besides, the z-score in assay [7] is 0.203 (inactive); in assay [8], -0.16; in assay [9], 1.23; in assay [10] it was 0.0759 (inactive).

Turning to `CC(C)[C@@H](OCc1ccccc1)[C@H](C)C=NOC[C@@H](C)[C@H](OCc1ccccc1)C(C)C`, the z-score in assay [1] was 0.243; in [2], -0.231; in assay [3] it was -0.661; in [4] it was 0.27; in [5], 0.0507; in assay [6], -0.245. In addition, the z-score in [7] was -0.149 (inactive); in [8], 0.0367; in assay [9] it was -0.0858; in [10], -0.689 (inactive).

On to `C[C@H]1Cc2c(-c3ccccc3)nc3c(c2CO1)CN(CCOc1ccccc1)CC3`, for which the z-score was 2.68 in assay [1]; 0.173 in assay [2]; 1.27 in assay [3]; 0.785 in assay [4]; 0.11 in assay [5]; 0.932 in assay [6]. The z-score in assay [7] is 0.281 (inactive); in [8], -0.324; in assay [9], -0.439; in [10] it was -0.31 (inactive).

Regarding `O=C1[C@H]2[C@H]3[C@H](O)[C@H](O)CC(=NOCc4ccccc4)[C@H]3CC[C@H]2C(=O)N1c1cccc(Oc2ccccc2)c1`, the z-score in [1] was 0.382; in assay [2], -0.921; in assay [3], -0.6; in assay [4], -0.641; in assay [5], 0.907; in assay [6], -0.988. Further, the z-score in [7] was 0.394 (inactive); in assay [8] it was 0.341; in [9], -0.721; in assay [10], 0.188 (inactive).

On to `COC(=O)C1=C(C)[C@@H](O)[C@@H](C)[C@H](c2c(OC)c(OC)c(C)c(OC)c2OC)O1`, for which the z-score in assay [1] is -0.501; in [2], -0.63; in assay [3] it was 0.287; in assay [4] it was 0.631; in assay [5] it was -0.976; in assay [6], -0.206. In addition, the z-score in assay [7] was 0.657 (inactive); in assay [8] it was 0.267; in assay [9], -0.722; in assay [10] it was -0.345 (inactive).

As for `CC(C)OC(=O)C=C1C[C@@H](c2ccc(C#N)cc2)O[C@@H](c2ccc(C#N)cc2)O1`, the z-score is -0.301 in [1]; 0.538 in assay [2]; -0.0099 in assay [3]; -2.29 in assay [4]; -0.69 in assay [5]; -1.06 in assay [6]. Also, the z-score is -0.195 (inactive) in [7], -0.462 in assay [8], -2.22 in assay [9] and 0.199 (inactive) in assay [10].

Consider `O=C1[C@H]2[C@H]3[C@H](O)[C@H](O)CC(=NOC[C@@H](O)COCc4ccco4)[C@H]3CC[C@H]2C(=O)N1c1cccc(Oc2ccccc2)c1`, for which the z-score in assay [1] is 1.26; in assay [2], 0.01; in assay [3], -0.463; in assay [4], 0.511; in assay [5], 0.977; in [6] it was 0.526. In addition, the z-score in [7] was 0.994 (inactive); in assay [8], 0.682; in [9] it was -1.2; in assay [10], 0.26 (inactive).

The values are drawn from PubChem BioAssay.
